Hits are enriched below; roughly 5.7% of the tested compounds scored in any of these assays.
DAX1 inh-1 – DAX1 (NR0B1) inhibitors on StAR promoter, primary screen, cell-based, luminescence, SF-1 (NR5A1), full-length DAX-1; HEK293T StAR-luciferase reporter, SF-1/DAX-1 repression relief; inhibition, % at 6.8 µM; 370,000 tested, 1.1% active;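 active = inhibition above the mean over all tested compounds plus 3 SD, cut at about 3.6% in these data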;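 note: 0% = DAX-1 cells with DMSO and 100% = cells lacking DAX-1 with DMSO; higher inhibition means more luminescence from relief of DAX-1 repression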
hcDAF12 agonist – H. contortus DAF-12 nuclear receptor activators, primary screen, cell-based, luminescence, HEK293, lit1-tk-luc reporter; HEK293 hcDAF-12 lit1-tk-luc reporter; 0% DMSO, 100% Δ7-dafachronic acid; activation, % at 6.8 µM; 370,000 tested, 1.4% active; AID 652067, 2013;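 active = activation above the mean of all tested compounds plus 3 SD, cut at about 5.5% in these data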;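 note: 100% = response to 3 µM Δ7-dafachronic acid high control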
AHR act – AHR activators, primary screen, cell-based, luminescence, luciferase reporter, human; Aryl hydrocarbon receptor (Homo sapiens), P35869; AHR-responsive luciferase reporter cells; activation, % at 5 µM; 320,000 tested, 2.5% active; AID 2796, 2010; in the data active = activation above about 47%;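 note: 0% = vehicle wells and 100% = reference agonist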
hgDAF12 agonist – H. glycines DAF-12 receptor agonists, primary screen, cell-based, luminescence, HEK293, GAL4 fusion, UAS-luciferase; HEK293 GAL4-hgDAF12 UAS-luciferase reporter, agonist luminescence; normalized to butyrate control; activation, % at 6.8 µM; 370,000 tested, 1.8% active;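 active = activation above a cutoff set at the mean of all screened compounds plus 3 SD, cut at about 10% in these data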;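 note: 0% = DMSO wells and 100% = sodium butyrate wells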
DAX1 inh-2 – DAX1 (NR0B1) inhibitors, primary screen, cell-based, HEK293, Gal4-DAX1, luciferase luminescence. Nuclear receptor subfamily 0 group B member 1 (Homo sapiens), P51843. HEK293 Gal4-DAX1 luciferase reporter. inhibition, % at 6.75 µM. 340,000 tested, 0.99% active. AID 504766, 2011;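 active = inhibition above the mean over all tested compounds plus 3 SD, cut at about 4.2% in these data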;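 note: 0% = DAX1-transfected cells with DMSO and 100% = empty-vector control cells with DMSO; inhibition shows as a rise in luminescence from relieved DAX1 repression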
Target sequence (P51843 207-470 limits assumed): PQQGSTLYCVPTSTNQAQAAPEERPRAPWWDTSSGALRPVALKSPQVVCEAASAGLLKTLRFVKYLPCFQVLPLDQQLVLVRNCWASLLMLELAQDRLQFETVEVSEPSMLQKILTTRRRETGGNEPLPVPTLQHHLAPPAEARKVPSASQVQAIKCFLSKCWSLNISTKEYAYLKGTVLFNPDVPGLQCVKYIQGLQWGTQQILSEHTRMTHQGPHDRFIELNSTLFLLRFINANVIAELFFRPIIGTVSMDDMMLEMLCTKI
ssDAF-12 act – S. stercoralis DAF-12 nuclear receptor activators, primary screen, cell-based, luminescence, HEK293, GRIP1 co-expression, lit1-tk-luc | AID 652126, 2013 | 370,000 tested, 1% active | activation, % at 6.8 µM | HEK293 ssDAF-12/GRIP1 lit1-tk-luc reporter; % of 3 µM dafachronic acid response | Nuclear hormone receptor DAF-12 (Strongyloides stercoralis);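 active = activation above the mean over all tested compounds plus 3 SD, cut at about 0.9% in these data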;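 note: 0% = DMSO-only wells and 100% = 3 µM delta7-dafachronic acid wells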
* hit, by the source's call; . = no result shown.

SMILES	DAX1 inh-1	hcDAF12 agonist	AHR act	hgDAF12 agonist	DAX1 inh-2	ssDAF-12 act
COc1ncccc1-c1nnn(-c2ccccc2Br)n1	0.1	1.8	12.4	1.2	0.5	-0.8
CC(=O)c1ccc(NC(=O)CSc2nc(N)c3cc4c(nc3n2)CCCC4)cc1	-0.4	1.2	7.4	4.5	-0.9	-1.6
CCOC(=O)c1cc2cc3ccccc3cc2[nH]1	1.4	4.2	3.1	9.1	1.9	1.0*
O=C1C(Cl)=C(Nc2ccccc2O)C(=O)N1c1ccccc1	-0.2	4.7	55.5*	7.8	2.1	0.2
Cc1nn(C)cc1S(=O)(=O)N1CCN(c2cccc(Cl)c2)CC1	1.2	0.0	-0.2	-0.5	0.6	-1.0
CN(C)S(=O)(=O)c1cccc(-c2nnc(SCCNCCO)n2-c2ccc(F)cc2)c1	0.7	0.9	-0.6	0.8	0.7	-1.0
O=c1oc2cc(O)ccc2cc1-c1ccccc1	3.5	2.7	-0.7	6.2	1.5	0.6
O=C(CN(c1ccccc1)S(=O)(=O)c1ccccc1[N+](=O)[O-])N1CCCC1	-0.1	-1.7	0.3	0.3	0.8	-0.3
Cc1cc2c(NC(=O)Nc3ccc(C(F)(F)F)cc3)cccc2nn1	-0.5	0.7	54.7*	-2.6	2.1	-0.9
O=C(NC(=S)Nc1ccc2c(c1)OCCO2)c1ccco1	2.4	3.9	8.4	10.9*	4.5*	-0.1
Cc1cccc(NC(=O)C2COc3ccccc3O2)n1 (configuration not stated)	0.4	-1.6	-1.5	1.2	0.4	-1.3
O=C(O)c1cc2c(cn1)[nH]c1ccccc12	0.3	6.3*	24.1	0.8	1.9	-0.3
CC(C)c1[nH]nc2c1C(c1ccccc1)NC2=O (configuration not stated)	0.9	-0.6	.	1.8	.	-1.0
Cc1cc(C)cc(C(=O)NC(=S)Nc2ccc3c(c2)OCCO3)c1	0.1	-0.2	16.4	6.2	0.1	-1.4
CCOc1ccc(NC(=O)c2ccccc2O)cc1	3.1	5.2	1.1	12.3*	-1.0	0.1
CCOC(=O)c1sc(NC(=O)CN2CCN(c3ccc(OC)cc3)CC2)nc1C	-0.6	-2.6	.	-1.7	-1.3	1.8*
O=C(Nc1cnc2ccccc2c1)c1cccc(-n2cnnn2)c1	0.9	6.3*	58.6*	9.4	2.7	0.0
CS(=O)(=O)c1ccc2nc(NC(=O)c3ccc(S(=O)(=O)NCC4CCCO4)cc3)sc2c1 (configuration not stated)	-2.0	-1.4	0.0	2.2	5.4*	-2.3
Cc1ccc(C2(COC(=O)C(C)C)CO2)c(OC(=O)C(C)C)c1 (configuration not stated)	0.2	0.4	0.2	2.3	4.6*	-1.7
Cc1cccc(C(=O)Nc2cccc3cccnc23)c1	0.0	5.5	.	7.5	0.5	0.8
COCCN(CCOC)C(=O)[C@H](CCc1ccccc1)NC(=O)[C@H]1O[C@@H](n2cnc3c(N)ncnc32)[C@H](O)[C@@H]1O	-0.6	-0.9	.	0.2	.	-0.4
CCCc1c(O)c2ccccc2[nH]c1=O	-0.1	-0.3	-0.2	0.8	-1.2	-1.0
Cc1cc(N2CCN(C(=O)OC(C)(C)C)C[C@H]2C)ccc1N1C[C@@H](C)O[C@@H](C)C1	-3.6	-2.0	.	-1.3	.	-1.4
CCCNC(=O)c1cc(-c2ccc3c(c2)OCO3)on1	3.2	2.4	7.4	10.9*	0.3	0.3
COc1cccc(CN2CCN(C(=S)NCc3ccc(Cl)cc3)CC2)c1	-2.2	-1.1	0.0	-4.3	-1.4	-1.2
SMILES	DAX1 inh-1	hcDAF12 agonist	AHR act	hgDAF12 agonist	DAX1 inh-2	ssDAF-12 act
O=C(CNc1ccc2c(c1)OCO2)N/N=C\c1ccccc1Cl	-0.1	-1.9	80.9*	0.9	0.1	-0.8
Cc1c(/C=C/C(=O)c2ccccc2)cnn1C	-0.1	0.5	0.2	5.2	3.6	-0.9
Cc1ccc(-c2cc(C(=O)Nc3nccs3)c3ccccc3n2)o1	-0.5	2.6	55.3*	-1.3	-1.9	-1.0
O=C(Nc1c(O)c2ccccc2[nH]c1=O)c1ccco1	0.0	3.7	78.2*	3.5	3.0	-0.2
C#CCNC(=O)C[C@H]1C[C@@]2(C(=O)OC)C(=C[C@H](C(C)(C)C)O[C@@H]2C)N(CCc2ccc(OC)c(OC)c2)C1=O	0.1	-1.6	.	-0.9	.	-0.9
Cc1ccccc1NC(=S)N(C)Cc1cn(C)c2ccccc12	-0.8	-0.7	5.4	-3.0	0.6	-0.3
O=C(CCN1C(=O)/C(=C\c2ccccc2F)SC1=S)Nc1ccc(C(=O)O)c(O)c1	3.9*	0.3	-1.5	0.6	1.7	-0.6
CCN(CC)CCCNC(=O)c1cc(-c2ccc3c(c2)OCO3)on1	0.2	-2.7	-4.6	0.5	1.4	-0.4
Fc1cccc(Cl)c1CN1CCN(c2ncc(Cc3ccccc3)cn2)CC1	0.3	1.8	.	-1.1	.	-1.8
CCN(CC)c1ccc(C(=O)OCC(=O)Nc2ncccn2)cc1	-0.1	3.2	-0.6	0.7	-0.5	-0.4
C/C(=N/NC(=O)c1ccoc1C)C12CC3CC(CC(C3)C1)C2	2.7	4.5	9.3	12.5*	1.2	0.7
O=C(COc1ccccc1[N+](=O)[O-])Nc1cccnc1	1.0	-1.2	-5.4	7.0	0.8	-1.4
Cc1c(Cl)cnc(NC(=O)CSc2n[nH]c(N)n2)c1Cl	0.3	-0.4	1.3	3.7	-0.7	-1.3
COc1ccc(NC(=O)Nc2ccccn2)cc1OC	0.8	1.0	8.6	-0.3	0.2	1.5*
COc1ccccc1C1N=C(c2ccccc2C)NO1 (configuration not stated)	1.2	2.3	12.0	10.5*	0.3	-0.2
Cc1ccc(-n2c(=O)c3ccc(C(=O)NCc4ccco4)cc3n(Cc3ccccc3C#N)c2=O)cc1	-0.2	-1.3	1.0	1.6	-0.2	-0.5
NC(=O)c1ccccc1NC(=O)/C=C/c1ccccc1	3.4	2.0	24.4	11.4*	0.4	-0.2
O=C(NCCc1ccccc1)C(c1cccs1)N(C(=O)c1csnn1)C1CC1 (configuration not stated)	0.2	-0.5	58.3*	-1.6	-0.6	-1.5
COc1ccc(S(=O)(=O)N2CCN(CC(=O)Nc3c(C)n[nH]c3C)CC2)cc1OC	-0.4	0.1	-2.2	-2.0	1.3	-0.8
COc1ccc(-c2cc(OC)c3ccccc3n2)cc1	0.3	3.9	59.9*	1.4	1.6	-0.8
CCCc1cc(C(=O)Nc2ccc(C(C)=O)cc2)no1	0.8	1.2	1.4	1.0	0.9	-0.9
